Test results taken from PubChem BioAssay (NCATS).
Records with an inconclusive call do not appear. Values without a mark were called inactive. Active and inactive are the calls of the source. The call rests on the fitted dose curve; in most records, active means well fitted cell-killing curve with a large enough effect; inconclusive means small, poorly fitted or top-dose-only effect, or effect the other way; inactive means no such curve, though single readings can be large or run the other way.

Assay: Viability qHTS for spleen associated tyrosine kinase inhibitor (SYKi) drug resistant MV4-11 cells (AID 1963824); further: nearly all actives have a fitted effect of over 35% in size
Settings: SYKi-resistant MV4-11 viability, CellTiter-Glo, 72 h; series mostly up to 45 µM
Summary of the method: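 CellTiter-Glo luminescence, read 10 min after reagent addition, reports viability after a 72 hr compound exposure. Cells are an MV4-11 line made resistant to SYK inhibition, seeded at 500 per well onto compound-containing plates.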
Potency means the concentration at half of the fitted maximal effect.

Row | Compound | Potency | viability, % of control
1 | CC[C@@H](C)[C@@H]1OC2(C=C[C@H]1C)C[C@@H]1C[C@H](C/C=C(\C)[C@H](O[C@H]3C[C@H](OC)[C@H](O[C@H]4C[C@H](OC)[C@H](NC(C)=O)[C@H](C)O4)[C@H](C)O3)[C@H](C)/C=C/C=C3\CO[C@H]4[C@H](O)C(C)=C[C@@H](C(=O)O1)[C@@]34O)O2 (stereo partly drawn) | 2.27 µM (active) | –
2 | CC(=O)OC[C@@]12[C@H](O)C[C@]3(C)C(=CCC4[C@@]5(C)CC[C@H](O[C@@H]6O[C@H](C(=O)O)[C@@H](O[C@@H]7O[C@H](CO)[C@@H](O)[C@H](O)[C@H]7O)[C@H](O)[C@H]6O[C@@H]6O[C@H](CO)[C@@H](O)[C@H](O)[C@H]6O)[C@](C)(CO)C5CC[C@]43C)[C@@H]1CC(C)(C)[C@@H](OC(C)=O)[C@@H]2O (stereo partly drawn) | – | 95.8% [at 9.25 µM]
3 | Fc1ccc(C2CCNC[C@H]2COc2ccc3c(c2)OCO3)cc1 (stereo partly drawn) | 9.2 µM (active) | –
4 | Nc1ncnc2c1c(I)cn2C1OC(CO)C(O)C1O (stereo not drawn) | 0.411 µM (active) | –
5 | CC(=O)OC[C@@]12[C@H](O)C[C@@H](C)[C@]3(C[C@@H](c4ccoc4)OC3=O)[C@H]1C[C@H](O)C[C@]21CO1 | inactive | –
6 | CC(=O)c1ccc(O[C@@H]2O[C@H](CO)[C@@H](O)[C@H](O)[C@H]2O)cc1 | inactive | –
7 | C/C=C(\C)C(=O)OC1C(C)C2(O)C(C=C(CO)CC3(O)C(=O)C(C)=CC32)C2C(C)(C)C12OC(C)=O (stereo not drawn) | 0.112 µM (active) | –
8 | COc1ccc2cc1Oc1ccc(cc1)CC1c3cc(c(OC)cc3CCN1C)Oc1c(OC)c(OC)c(OC)c3c1C(C2)N(C)CC3 (stereo not drawn) | 10 µM (active) | –
9 | c1ccc(-c2cnc(Nc3ccc(OCCN4CCCC4)cc3)s2)cc1 | 0.0206 µM (active) | –
10 | CC(=O)O[C@@H]1[C@@H](OC(C)=O)[C@H](C)O[C@@H](O[C@H]2[C@@H]3C=CO[C@@H](O[C@@H]4O[C@H](CO)[C@@H](O)[C@H](O)[C@H]4O)[C@@H]3[C@@]3(CO)O[C@@H]23)[C@@H]1OC(=O)/C=C/c1ccccc1 | 6.11 µM (active) | –
11 | C/C=C/C=C/C=C/C(=O)O[C@@H]1C=C(CO)C(O)(C(=O)OC)[C@@]2(C)CCCC(C)(C)C12 (stereo partly drawn) | 10 µM (active) | –
12 | COc1cc(O)c2c(c1)/C=C/C[C@H](O)[C@H](O)C(=O)/C=C\C[C@H](C)OC2=O | 0.259 µM (active) | –
13 | COc1ccccc1NC(=O)Nc1ccc2ccccc2c1 | 20.6 µM (active) | –
14 | CC(C)=CCc1c(O)cc2oc3cc(C)cc(O)c3c2c1C | 23.1 µM (active) | –
15 | C[C@@]12CC[C@@H]3[C@@](CC[C@H]4[C@@]3(C)CCC[C@@]4(C)C(=O)O)(CC1=O)C2 | inactive | –
16 | CCC[C@@H]1O[C@@H]2C[C@H]3[C@@H]4CCC5=CC(=O)C=C[C@]5(C)[C@H]4[C@@H](O)C[C@]3(C)[C@]2(C(=O)CO)O1 | 8.2 µM (active) | –
17 | C=C1CC/C=C(/CO)C(=O)C[C@@H]2[C@@H]1CC2(C)C | inactive | –
18 | C=C[C@]1(C)C[C@H](O)[C@H]2C(=C)C(=O)O[C@@H]2[C@H]1C(=C)CO | 14.6 µM (active) | –
